Screens: PubChem, Broad Institute
BJeLR viab HTS – BJeLR cell viability reduction; BJeLR fibroblasts viability, CellTiterGlo ATP luminescence, 48 h; HRASV12, hTERT and SV40 LT/ST transformed; viability loss activity score, % (no concentration beside the values); hit rate 0.64% among 30,000; AID 2275; in the data active = viability loss activity score above about 50%;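 also: higher score means fewer live cells and less ATP luminescence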
A1 inh – blocks A1 activity. MEF A1-2A-BIM cells, caspase-Glo luminescence, 3 h; percent of clofoctol signal, DMSO as zero. hit rate 0.51% among 21,000. caspase activation, % (no concentration beside the values). AID 2241;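 active = most replicate scores above 10, or exactly half above 10 with mean activity above 10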;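 also: effector caspase 3 and 7 activity cleaving a DEVD luciferin substrate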
Each line names hits and unclear results; the compound was inactive in the other large screens. This is a sample that favours compounds with a hit; in the whole collection about 0.9% have one here.

COc1cc2c(cc1O)C1Cc3ccc(OC)c(O)c3CN1CC2 (stereo not drawn)	none
O=C1c2ccccc2-c2cccc3cccc1c23	BJeLR viab HTS 74
C=C1[C@@H](C)[C@H]2[C@H](Cc3ccccc3)NC(=O)[C@]23[C@H](OC(C)=O)C=C[C@](C)(O)C(=O)[C@@H](C)C/C=C/[C@H]3[C@@H]1O	A1 inh 16
CC(C)(O)c1cc(O)c2c(c1)CCC1C(C)(C(=O)O)CCCC21C (stereo not drawn)	none
CC1=C[C@H]2[C@]3(O)[C@H](C)[C@@H](O)[C@@]4(O)[C@H]([C@@H]3C=C(CO)C[C@]2(O)C1=O)C4(C)C	none
N#CC(C#N)=NNc1ccc(OC(F)(F)F)cc1	BJeLR viab HTS 86
CCN(CC)C(=O)c1ccc2c(c1)C1C3CCC(C3)C1C(c1ccccc1)N2 (stereo not drawn)	none
C[C@H]1OC(O[C@H]2[C@@H](O)CC(O[C@H]3[C@@H](O)C[C@H](O[C@H]4CC[C@]5(C)C6CC[C@]7(C)[C@@H](C8=CC(=O)OC8)[C@@H](O)C[C@]7(O)[C@@H]6CC[C@@H]5C4)O[C@@H]3C)O[C@@H]2C)C[C@H](O)C1O (stereo partly drawn)	BJeLR viab HTS 98
CC(=O)O[C@@H](c1nc2ccccc2c(=O)n1[C@@H]1C[C@@]2(OC1=O)c1ccccc1N1C(=O)[C@H](C)N(O)[C@@H]12)C(C)C	none
N#CC(C#N)=Cc1ccc(O)c(O)c1	none
COC(=O)[C@@]12C(=O)C(C)C(=O)[C@]1(C)C(C)=C[C@H]1[C@]3(C)CC[C@H](OC(C)=O)C(C)(C)[C@H]3CC[C@@]12C (stereo partly drawn)	none
COc1ccc2c3c1O[C@H]1[C@@H](O)CC=C4[C@@H](C2)N(C)CC[C@]431	none
O=C(CSC(c1ccccc1)c1ccccc1)Nc1ccccc1	none
COC(=O)CC1=C(C(=O)OC)C2(C(=O)Nc3ccccc32)C(C(=O)OC)=C(N)O1 (stereo not drawn)	none
C/C=C/[C@@H]1[C@H]2C[C@@H](C)CC[C@@H]2C(C)=C[C@H]1C(=O)c1c(O)c(-c2ccc(O)cc2)c[nH]c1=O	none
COC[C@H]1OC(=O)c2coc3c2[C@@]1(C)C1=C(C3=O)C2CCC(=O)[C@@]2(C)C[C@H]1OC(C)=O (stereo partly drawn)	A1 inh 52
C[C@H]1O[C@@H](O[C@H]2[C@@H](O)C[C@H](O[C@H]3[C@@H](O)C[C@H](O[C@H]4CC[C@@]5(C)[C@H](CC[C@@H]6[C@@H]5CC[C@]5(C)[C@@H](C7=CC(=O)OC7)CC[C@]65O)C4)O[C@@H]3C)O[C@@H]2C)C[C@H](O)[C@@H]1O	BJeLR viab HTS 134
CC(=O)O[C@H]1C[C@H](O[C@H]2[C@@H](O)C[C@H](O[C@H]3[C@@H](O)C[C@H](O[C@H]4CC[C@@]5(C)C(CCC6C5C[C@@H](O)[C@]5(C)[C@@H](C7=CC(=O)OC7)CC[C@]65O)C4)O[C@@H]3C)O[C@@H]2C)O[C@H](C)[C@H]1O[C@@H]1O[C@H](CO)[C@@H](O)[C@H](O)[C@H]1O (stereo partly drawn)	BJeLR viab HTS 109
CCC(C)[C@H]1O[C@]2(C=C[C@@H]1C)C[C@@H]1C[C@@H](C/C=C(\C)[C@@H](OC3C[C@H](OC)C(O[C@H]4C[C@H](OC)[C@@H](O)[C@H](C)O4)[C@H](C)O3)[C@@H](C)/C=C/C=C3\CO[C@@H]4[C@H](O)C(C)=C[C@@H](C(=O)O1)[C@]34O)O2 (stereo partly drawn)	none
N#Cc1cc2c(nc1SCc1ccccc1Br)C1CCN2CC1	none (no result: A1 inh)
O=C(NC(=O)c1ccccc1Cl)Nc1ccc2c(c1)S(=O)(=O)C=C2	none
CO[C@H]1[C@H](O)[C@@H](O[C@H]2CC[C@]3(C=O)C4CC[C@]5(C)[C@@H](C6=CC(=O)OC6)CC[C@]5(O)C4CC[C@@H]3C2)O[C@@H](C)[C@@H]1O (stereo partly drawn)	BJeLR viab HTS 133
C[C@@H]1O[C@@H](O[C@H]2C[C@@H](O)[C@]3(CO)[C@H]4[C@H](O)C[C@]5(C)[C@@H](C6=CC(=O)OC6)CC[C@]5(O)[C@@H]4CC[C@]3(O)C2)[C@H](O)[C@H](O)[C@H]1O	BJeLR viab HTS 104
CC[C@@]1(O)C(=O)OCc2c1cc1n(c2=O)-c2cc3ccccc3nc2C1	BJeLR viab HTS 121
COc1ccc2c(c1OC)C(=O)O[C@@H]2[C@@H]1c2cc3c(cc2CCN1C)OCO3	none
O=C1NC(=O)C(=C/C=C/c2ccccc2)C(=O)N1	none
COc1cc2c(cc1OC)-c1c(oc3c4c(ccc3c1=O)OC(C(C)C)C4)CO2 (stereo not drawn)	none
COC(=O)c1ccc(OP2(=O)COc3ccccc3OC2)cc1	none
c1ccc2c(c1)cc1ccc3cccc4ccc2c1c34	none
CC(C)(C)c1cc(C=C(C#N)C#N)cc(C(C)(C)C)c1O	BJeLR viab HTS 71
CSC1=NN1c1cc(C)nc(N)n1	none
CO[C@H]1[C@H](O)[C@H](O[C@H]2CC[C@]3(C)C4CC[C@]5(C)[C@H](C6=CC(=O)OC6)CC[C@]5(O)C4CC[C@@H]3C2)O[C@@H](C)[C@@H]1O[C@@H]1O[C@H](CO[C@@H]2O[C@H](CO)[C@@H](O)[C@H](O)[C@H]2O)[C@@H](O)[C@H](O)[C@H]1O (stereo partly drawn)	BJeLR viab HTS 100
O=C1CCCC2C3CC(CN12)[C@@H]1CCCCN1C3 (stereo partly drawn)	none
CO[C@@H]1[C@H](O)[C@@H](O[C@@H]2C[C@H]3CC[C@@H]4C(CC[C@]5(C)[C@@H](C6=CC(=O)OC6)CC[C@]45O)[C@@]3(C)[C@H](O)C2)O[C@H](C)[C@@H]1O[C@@H]1O[C@H](CO)[C@@H](O)[C@H](O)[C@H]1O (stereo partly drawn)	BJeLR viab HTS 111
O=C(CCNS(=O)(=O)c1ccccc1)Nc1ccc(Br)cc1C(=O)c1ccccc1	none
O=c1c2ccccc2[nH]c(=S)n1-c1cc(C(F)(F)F)cc(C(F)(F)F)c1	none
CO[C@H]1C[C@H](OC2CCC3(C)C4CCC5(C)C(C6=CC(=O)OC6)CC(OC(C)=O)C5(O)C4CC[C@H]3C2)O[C@@H](C)[C@@H]1O (stereo partly drawn)	BJeLR viab HTS 99
CC[C@@]12CCCN3CC[C@]4(c5cccc(OC)c5N(C(C)=O)[C@@H]4CC1)[C@H]32	none
COc1cc[n+](OC(=O)N2CCCCC2)c(C)c1	none
CCN1CC2(COC)CCC(O)C34C5CC6C(OC)CC(O)(C5C6O)C(C(OC)C23)C14 (stereo not drawn)	none
Cc1cc(OCC(=O)N(C)C)c2c3c(c(=O)oc2c1)CCCC3	none
